Targets with a hit are over-represented here; the source holds about 8,800 in all. About 0.5% of all pairs of compound and target were hits.
Key:
Assay in all cases: log2 fold change, soluble protein after heating vs DMSO (PISA); higher = thermal stabilisation; K562 lysate, 10 uM; active = over 0.2 and 3.5 SD of the protein, either way, in both replicates (recomputed)
[1] = compound: Cc1cn(-c2cc(NC(=O)c3ccc(C)c(Nc4nccc(-c5cccnc5)n4)c3)cc(C(F)(F)F)c2)cn1 [nilotinib]
Method in brief: (§1)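 Pellets of K562 cells were dounce-homogenised in PBS pH 7.4 with 1 mM MgCl2, and the crude extract was held at 1 mg/mL protein for a 30 min treatment with 10 μM compound. Aliquots were heated for 3 min over 48°C-58°C and pooled before NP-40 was added to 0.5% at 4°C. The supernatant from 21,000xg for 90 min was quantified by TMTpro 16plex LC-MS/MS with channel sums equalised. Values are reported from duplicates as log-two fold change in thermal stability relative to solvent controls.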

[2] = compound: Cc1nc(Nc2n[nH]c3c2CN(C(=O)N[C@H](CN(C)C)c2ccccc2)C3(C)C)c2sccc2n1
Method in brief: as §1

[3] = compound: Cc1nc(Nc2ncc(C(=O)Nc3c(C)cccc3Cl)s2)cc(N2CCN(CCO)CC2)n1 [dasatinib]
Method in brief: as §1

[4] = compound: Cc1ncc(-c2ccnc(Nc3ccc(S(C)(=O)=O)cc3)n2)n1C(C)C
Method in brief: as §1

[5] = compound: Cn1cc(-c2ccc3c(c2)CCN3C(=O)Cc2cccc(C(F)(F)F)c2)c2c(N)ncnc21
Method in brief: as §1

[6] = compound: Cn1cc(CNCC2CCN(c3ncc(C(=O)NO)cn3)CC2)c2ccccc21 [quisinostat]
Method in brief: as §1

[7] = compound: Cn1cncc1[C@@](N)(c1ccc(Cl)cc1)c1ccc2c(c1)c(-c1cccc(Cl)c1)cc(=O)n2C [tipifarnib]
Method in brief: as §1

[8] = compound: NC(=O)Nc1cc(-c2cccc(F)c2)sc1C(=O)N[C@H]1CCCNC1
Method in brief: as §1

[9] = compound: NC(=O)c1cnc(N[C@@H]2CCCC[C@@H]2N)nc1Nc1cccc(-n2nccn2)c1
Method in brief: as §1

[10] = compound: NC1(c2ccc(-c3nc4ccn5c(=O)[nH]nc5c4cc3-c3ccccc3)cc2)CCC1
Method in brief: as §1

[11] = compound: NCC(=O)Nc1ccc(-n2nc(C(F)(F)F)cc2-c2ccc3c(ccc4ccccc43)c2)cc1
Method in brief: as §1

[12] = compound: O=C(CCCCCCC(=O)Nc1ccccc1)NO [vorinostat]
Method in brief: as §1

[13] = compound: O=C(O)c1ccc2c(c1)nc(Nc1cccc(Cl)c1)c1ccncc12 [silmitasertib]
Method in brief: as §1

[14] = compound: O=C1NC(=O)C(c2cnc3ccccn23)=C1c1cn2c3c(cc(F)cc13)CN(C(=O)N1CCCCC1)CC2
Method in brief: as §1

[15] = compound: c1cn2cc(-c3ccc4cn[nH]c4c3)nc(Nc3ccc(N4CCOCC4)cc3)c2n1 [entospletinib]
Method in brief: as §1

Measured: log2 fold change

ATAD3B (UniProt Q5T9A4)
UniProt Q5T9A4, sequence (Q5T9A4 whole entry, looked up): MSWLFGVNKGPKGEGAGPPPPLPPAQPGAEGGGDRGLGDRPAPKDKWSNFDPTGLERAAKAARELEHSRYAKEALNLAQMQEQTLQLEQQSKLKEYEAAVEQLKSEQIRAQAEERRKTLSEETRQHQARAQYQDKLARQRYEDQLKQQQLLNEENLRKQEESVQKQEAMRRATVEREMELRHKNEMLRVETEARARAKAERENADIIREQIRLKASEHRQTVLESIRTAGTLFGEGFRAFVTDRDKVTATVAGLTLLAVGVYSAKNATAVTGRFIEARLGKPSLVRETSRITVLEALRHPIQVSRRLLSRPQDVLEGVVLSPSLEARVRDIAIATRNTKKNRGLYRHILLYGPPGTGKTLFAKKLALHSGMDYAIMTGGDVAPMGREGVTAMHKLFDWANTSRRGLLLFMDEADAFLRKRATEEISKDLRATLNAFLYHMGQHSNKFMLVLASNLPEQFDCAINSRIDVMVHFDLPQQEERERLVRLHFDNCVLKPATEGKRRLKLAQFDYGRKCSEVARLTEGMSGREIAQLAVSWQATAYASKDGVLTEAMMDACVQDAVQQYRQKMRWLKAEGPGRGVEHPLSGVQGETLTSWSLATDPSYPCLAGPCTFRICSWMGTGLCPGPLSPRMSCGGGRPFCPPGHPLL
inactive: [1] -0.017 | [2] 0.019 | [3] 0.01 | [4] -0.026 | [5] 0.046 | [6] 0.018 | [7] -0.004 | [8] 0.051 | [9] -0.006 | [10] 0.006 | [11] -0.128 | [12] 0.132 | [13] 0.015 | [14] -0.057 | [15] 0.012

C15orf41 (UniProt Q9Y2V0)
active: [12] -0.362
inactive: [1] -0.041 | [2] 0 | [3] 0.09 | [4] 0.038 | [5] -0.036 | [6] -0.023 | [7] -0.014 | [8] 0.076 | [9] 0.024 | [10] 0 | [11] -0.124 | [13] -0.011 | [14] -0.012 | [15] 0.04

CEP76 (UniProt Q8TAP6)
inactive: [1] -0.005 | [2] -0.021 | [3] -0.002 | [4] -0.021 | [5] -0.005 | [7] 0.006 | [8] -0.01 | [9] -0.015 | [10] -0.02 | [11] -0.1 | [12] -0.055 | [13] 0.027 | [14] -0.051 | [15] 0.039
active: [6] -0.241

CCNB2 (UniProt O95067)
active: [4] 0.21
inactive: [1] -0.053 | [2] 0.081 | [3] -0.016 | [5] -0.046 | [6] -0.081 | [7] -0.029 | [8] 0.012 | [9] -0.038 | [10] 0 | [11] 0.01 | [12] -0.115 | [13] -0.079 | [14] -0.08 | [15] 0.044

CDS2 (UniProt O95674)
inactive: [1] -0.035 | [2] -0.093 | [3] 0.073 | [4] 0.062 | [5] -0.005 | [6] -0.045 | [7] 0.093 | [8] -0.01 | [9] 0 | [10] -0.152 | [11] 0.007 | [12] 0.093 | [13] 0.024 | [14] -0.065 | [15] -0.028

BOLA2 (UniProt Q9H3K6)
inactive: [1] 0.039 | [2] -0.036 | [3] -0.002 | [4] -0.021 | [5] 0.009 | [6] 0.063 | [7] 0.01 | [8] -0.042 | [9] -0.013 | [10] 0.096 | [11] -0.085 | [12] 0.1 | [13] 0.039 | [14] -0.039 | [15] -0.015

CARD9 (UniProt Q9H257)
UniProt Q9H257, sequence (Q9H257 whole entry, looked up): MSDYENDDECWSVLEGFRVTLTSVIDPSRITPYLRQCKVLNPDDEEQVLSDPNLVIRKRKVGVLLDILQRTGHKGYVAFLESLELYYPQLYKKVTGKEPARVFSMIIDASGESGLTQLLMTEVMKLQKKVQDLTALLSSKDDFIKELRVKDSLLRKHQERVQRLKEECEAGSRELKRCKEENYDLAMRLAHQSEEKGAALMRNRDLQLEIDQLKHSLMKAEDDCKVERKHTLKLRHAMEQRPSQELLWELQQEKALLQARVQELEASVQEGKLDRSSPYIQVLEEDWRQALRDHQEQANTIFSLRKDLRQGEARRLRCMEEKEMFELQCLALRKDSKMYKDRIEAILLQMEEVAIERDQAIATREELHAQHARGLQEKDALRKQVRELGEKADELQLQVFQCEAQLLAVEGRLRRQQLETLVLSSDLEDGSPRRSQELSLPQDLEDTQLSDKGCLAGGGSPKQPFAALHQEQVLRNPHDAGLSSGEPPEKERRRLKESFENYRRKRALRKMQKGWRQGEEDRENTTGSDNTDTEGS
active: [12] -0.217
inactive: [1] 0.047 | [2] -0.037 | [3] -0.017 | [4] 0.028 | [5] 0 | [6] -0.032 | [7] -0.035 | [8] 0.005 | [9] 0.034 | [10] -0.007 | [11] 0.008 | [13] 0.011 | [14] 0.014 | [15] -0.038

CASP9 (UniProt P55211)
inactive: [1] -0.004 | [2] 0.006 | [3] -0.055 | [4] -0.012 | [5] -0.013 | [6] -0.056 | [7] 0.005 | [8] 0.056 | [9] -0.011 | [10] 0.007 | [11] 0.011 | [13] -0.004 | [14] 0.019 | [15] -0.002
active: [12] -0.342

CCNH (UniProt P51946)
UniProt P51946, sequence (P51946 whole entry, looked up): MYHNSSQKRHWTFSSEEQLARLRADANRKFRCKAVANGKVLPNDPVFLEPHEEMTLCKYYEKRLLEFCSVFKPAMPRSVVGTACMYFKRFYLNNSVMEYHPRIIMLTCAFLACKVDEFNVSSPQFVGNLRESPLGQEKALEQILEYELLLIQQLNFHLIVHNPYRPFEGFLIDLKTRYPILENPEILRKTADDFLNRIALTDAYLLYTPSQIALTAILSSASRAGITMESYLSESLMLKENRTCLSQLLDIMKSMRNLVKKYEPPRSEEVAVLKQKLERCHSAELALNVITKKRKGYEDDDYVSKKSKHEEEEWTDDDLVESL
inactive: [1] -0.013 | [2] 0.106 | [3] 0.03 | [4] -0.001 | [5] 0.015 | [6] 0.016 | [7] -0.043 | [8] -0.009 | [9] 0.026 | [10] 0.013 | [11] 0.028 | [13] 0.02 | [14] -0.07 | [15] 0.02
active: [12] -0.43

CDK5 (UniProt Q00535)
active: [4] 0.541 | [13] 0.855
inactive: [1] -0.013 | [2] 0.23 | [3] 0.022 | [5] 0.019 | [6] -0.132 | [7] 0.003 | [8] 0.044 | [9] 0.05 | [10] -0.112 | [11] -0.036 | [12] -0.232 | [14] 0.179 | [15] 0.036

CARS isoform 3 (UniProt P49589)
active: [12] -0.254
inactive: [1] -0.019 | [2] -0.007 | [3] -0.024 | [4] -0.007 | [5] 0.012 | [6] 0.048 | [7] 0.007 | [8] 0.004 | [9] 0.001 | [10] -0.01 | [11] 0.018 | [13] 0.018 | [14] -0.049 | [15] 0.008

ATXN2 (UniProt Q99700)
inactive: [1] -0.04 | [2] 0.023 | [3] 0.023 | [4] -0.003 | [5] 0.047 | [6] -0.065 | [7] 0.014 | [8] 0.045 | [9] 0.011 | [10] -0.028 | [11] 0.024 | [13] -0.01 | [14] -0.005 | [15] -0.008
active: [12] -0.282

ATP13A1 (UniProt Q9HD20)
UniProt Q9HD20, sequence (Q9HD20 whole entry, looked up): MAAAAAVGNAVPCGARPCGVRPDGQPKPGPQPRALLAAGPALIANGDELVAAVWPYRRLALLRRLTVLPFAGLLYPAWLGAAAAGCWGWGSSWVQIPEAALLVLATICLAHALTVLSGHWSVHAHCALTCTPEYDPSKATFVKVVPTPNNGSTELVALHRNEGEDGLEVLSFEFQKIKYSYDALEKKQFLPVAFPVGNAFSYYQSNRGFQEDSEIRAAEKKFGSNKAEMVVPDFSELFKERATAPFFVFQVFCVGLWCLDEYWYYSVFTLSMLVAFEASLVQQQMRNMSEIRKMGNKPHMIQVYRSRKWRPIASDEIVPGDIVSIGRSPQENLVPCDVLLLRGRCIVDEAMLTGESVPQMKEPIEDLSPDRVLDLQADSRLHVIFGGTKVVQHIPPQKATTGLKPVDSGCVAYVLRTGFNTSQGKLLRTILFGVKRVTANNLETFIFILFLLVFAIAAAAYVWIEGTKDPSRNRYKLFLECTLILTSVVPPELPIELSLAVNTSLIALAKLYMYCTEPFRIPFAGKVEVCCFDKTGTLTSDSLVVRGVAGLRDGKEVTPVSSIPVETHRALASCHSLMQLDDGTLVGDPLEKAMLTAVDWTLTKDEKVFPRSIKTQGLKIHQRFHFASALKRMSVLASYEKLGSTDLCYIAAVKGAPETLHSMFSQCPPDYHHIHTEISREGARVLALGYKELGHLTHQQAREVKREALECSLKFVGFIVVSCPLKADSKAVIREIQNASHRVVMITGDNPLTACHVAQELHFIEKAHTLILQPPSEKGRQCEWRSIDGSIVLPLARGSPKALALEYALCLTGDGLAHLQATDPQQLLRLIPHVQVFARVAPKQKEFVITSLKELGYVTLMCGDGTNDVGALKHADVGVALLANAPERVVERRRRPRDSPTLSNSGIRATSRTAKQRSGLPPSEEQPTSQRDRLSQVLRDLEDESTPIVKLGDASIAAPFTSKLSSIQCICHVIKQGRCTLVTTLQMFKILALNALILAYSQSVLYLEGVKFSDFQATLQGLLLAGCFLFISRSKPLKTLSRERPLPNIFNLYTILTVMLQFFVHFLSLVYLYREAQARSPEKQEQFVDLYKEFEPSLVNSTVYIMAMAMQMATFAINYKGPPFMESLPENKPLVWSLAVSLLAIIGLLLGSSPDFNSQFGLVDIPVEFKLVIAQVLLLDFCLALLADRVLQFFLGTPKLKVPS
inactive: [1] 0.009 | [2] 0.004 | [3] 0.102 | [4] 0.003 | [5] 0.005 | [6] 0.001 | [7] -0.109 | [8] -0.044 | [9] 0.07 | [10] 0.065 | [11] -0.009 | [12] -0.094 | [13] 0.03 | [14] -0.02 | [15] -0.03

CCPG1 isoform 5 (UniProt Q9ULG6)
UniProt Q9ULG6, sequence (Q9ULG6 whole entry, looked up): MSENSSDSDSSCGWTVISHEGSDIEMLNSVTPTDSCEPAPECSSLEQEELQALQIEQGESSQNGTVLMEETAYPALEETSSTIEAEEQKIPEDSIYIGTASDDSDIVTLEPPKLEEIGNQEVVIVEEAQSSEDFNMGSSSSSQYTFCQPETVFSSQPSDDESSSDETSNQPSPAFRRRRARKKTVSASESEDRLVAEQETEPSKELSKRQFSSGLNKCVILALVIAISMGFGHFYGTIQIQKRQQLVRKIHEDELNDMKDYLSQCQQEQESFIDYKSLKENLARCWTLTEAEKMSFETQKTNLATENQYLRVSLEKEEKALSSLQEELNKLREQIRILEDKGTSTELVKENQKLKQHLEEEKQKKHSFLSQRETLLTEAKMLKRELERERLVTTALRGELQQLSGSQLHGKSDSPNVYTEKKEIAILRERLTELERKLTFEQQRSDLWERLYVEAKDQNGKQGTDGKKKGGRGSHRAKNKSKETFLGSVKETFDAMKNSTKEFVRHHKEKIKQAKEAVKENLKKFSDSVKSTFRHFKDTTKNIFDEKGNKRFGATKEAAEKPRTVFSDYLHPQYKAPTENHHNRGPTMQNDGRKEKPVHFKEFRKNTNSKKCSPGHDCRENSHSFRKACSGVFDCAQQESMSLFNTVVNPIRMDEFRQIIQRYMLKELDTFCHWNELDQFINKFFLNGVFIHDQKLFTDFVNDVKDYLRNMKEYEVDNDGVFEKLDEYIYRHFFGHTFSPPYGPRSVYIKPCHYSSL
inactive: [1] 0.067 | [2] 0.017 | [3] 0.013 | [4] 0.087 | [5] 0.004 | [6] -0.021 | [7] -0.033 | [8] 0.029 | [9] 0 | [10] -0.073 | [11] -0.022 | [12] 0.043 | [13] -0.012 | [14] -0.025 | [15] 0

CDC42EP4 (UniProt Q9H3Q1)
UniProt Q9H3Q1, sequence (Q9H3Q1 whole entry, looked up): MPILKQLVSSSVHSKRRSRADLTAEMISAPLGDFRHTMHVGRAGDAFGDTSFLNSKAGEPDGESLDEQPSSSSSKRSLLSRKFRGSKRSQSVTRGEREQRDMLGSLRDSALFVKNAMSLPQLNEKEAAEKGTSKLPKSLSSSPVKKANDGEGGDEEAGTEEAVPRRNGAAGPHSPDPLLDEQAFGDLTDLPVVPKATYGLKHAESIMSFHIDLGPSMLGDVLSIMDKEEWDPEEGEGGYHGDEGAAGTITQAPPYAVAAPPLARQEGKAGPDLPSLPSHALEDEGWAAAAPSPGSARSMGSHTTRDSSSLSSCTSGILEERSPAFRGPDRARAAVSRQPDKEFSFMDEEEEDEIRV
inactive: [1] 0.061 | [2] -0.043 | [3] 0.039 | [4] -0.026 | [5] -0.028 | [6] -0.045 | [7] 0.006 | [8] -0.02 | [9] -0.025 | [10] 0.02 | [11] 0 | [12] 0.018 | [13] -0.074 | [14] 0.021 | [15] 0.051

BNIP1 (UniProt Q12981)
UniProt Q12981, sequence (Q12981 whole entry, looked up): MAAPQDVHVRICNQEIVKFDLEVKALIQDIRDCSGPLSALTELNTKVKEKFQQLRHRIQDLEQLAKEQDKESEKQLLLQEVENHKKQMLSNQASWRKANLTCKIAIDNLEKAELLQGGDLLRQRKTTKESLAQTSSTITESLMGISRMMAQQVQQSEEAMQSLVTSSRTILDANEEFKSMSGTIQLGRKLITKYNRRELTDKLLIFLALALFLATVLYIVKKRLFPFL
inactive: [1] -0.004 | [2] -0.037 | [3] -0.005 | [4] -0.028 | [5] -0.045 | [6] -0.014 | [7] -0.046 | [8] -0.034 | [9] -0.033 | [10] 0.057 | [11] -0.013 | [12] -0.049 | [13] 0.066 | [14] -0.026 | [15] -0.051

CDK9 isoform 2 (UniProt P50750)
UniProt P50750, sequence (P50750 whole entry, looked up): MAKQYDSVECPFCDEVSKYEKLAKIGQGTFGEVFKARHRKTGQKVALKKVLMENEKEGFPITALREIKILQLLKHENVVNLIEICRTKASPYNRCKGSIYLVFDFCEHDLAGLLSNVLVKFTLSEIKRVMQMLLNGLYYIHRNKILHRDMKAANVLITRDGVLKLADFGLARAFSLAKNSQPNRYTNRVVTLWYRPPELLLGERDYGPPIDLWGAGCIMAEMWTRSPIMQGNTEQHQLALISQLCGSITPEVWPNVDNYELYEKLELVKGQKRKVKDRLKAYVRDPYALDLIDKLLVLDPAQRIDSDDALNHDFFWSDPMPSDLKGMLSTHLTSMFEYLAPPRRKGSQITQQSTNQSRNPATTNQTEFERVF
inactive: [1] -0.035 | [2] 0.255 | [3] 0.003 | [5] -0.007 | [6] -0.028 | [7] -0.016 | [8] 0.009 | [9] 0.078 | [10] -0.04 | [11] 0.081 | [12] -0.198 | [13] 0.164 | [14] 0.402 | [15] 0.038
active: [4] 0.403

C12orf45 (UniProt Q8N5I9)
UniProt Q8N5I9, sequence (Q8N5I9 whole entry, looked up): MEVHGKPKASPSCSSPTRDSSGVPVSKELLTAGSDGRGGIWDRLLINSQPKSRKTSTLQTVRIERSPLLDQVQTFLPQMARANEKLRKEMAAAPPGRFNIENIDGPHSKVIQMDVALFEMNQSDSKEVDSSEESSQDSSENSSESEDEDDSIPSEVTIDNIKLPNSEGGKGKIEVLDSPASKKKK
inactive: [1] -0.026 | [2] -0.003 | [3] 0.019 | [4] -0.017 | [5] 0.035 | [6] -0.019 | [7] -0.014 | [8] -0.015 | [9] 0 | [10] 0.024 | [11] 0.063 | [12] 0.012 | [13] -0.059 | [14] -0.027 | [15] 0

C1orf112 (UniProt Q9NSG2)
inactive: [1] 0.089 | [2] -0.015 | [3] -0.102 | [4] 0.017 | [5] 0.05 | [6] -0.1 | [7] -0.046 | [8] 0.036 | [9] -0.03 | [10] -0.007 | [11] -0.075 | [12] -0.095 | [13] -0.084 | [14] 0.003 | [15] -0.037

BSDC1 (UniProt Q9NW68)
inactive: [1] 0.016 | [2] -0.009 | [3] 0.018 | [4] 0.027 | [5] -0.018 | [6] -0.024 | [7] -0.093 | [8] 0.003 | [9] -0.023 | [10] 0.016 | [11] -0.073 | [12] 0.13 | [13] -0.018 | [14] 0.024 | [15] -0.002

CCNYL1 (UniProt Q8N7R7)
UniProt Q8N7R7, sequence (Q8N7R7 whole entry, looked up): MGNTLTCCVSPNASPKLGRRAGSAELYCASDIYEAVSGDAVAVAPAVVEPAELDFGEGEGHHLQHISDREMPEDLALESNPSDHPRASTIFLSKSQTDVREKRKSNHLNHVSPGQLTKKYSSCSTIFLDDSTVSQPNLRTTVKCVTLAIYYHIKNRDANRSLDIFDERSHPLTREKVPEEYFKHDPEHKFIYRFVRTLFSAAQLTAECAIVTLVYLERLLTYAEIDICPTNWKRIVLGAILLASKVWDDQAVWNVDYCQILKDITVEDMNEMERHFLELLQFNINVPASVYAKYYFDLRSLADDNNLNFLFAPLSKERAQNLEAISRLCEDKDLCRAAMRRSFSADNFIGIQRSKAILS
inactive: [1] -0.001 | [2] -0.033 | [3] 0.034 | [4] 0.043 | [5] -0.003 | [6] -0.078 | [7] -0.08 | [8] 0.008 | [9] 0.075 | [10] -0.006 | [11] -0.013 | [13] 0.079 | [14] 0.019 | [15] -0.005
active: [12] -0.674
